Shown are actives, neighbours in structure and some others; about 2.7% of the full set was active somewhere.
A549 viability = counter-screen for Nrf2 inhibitors: cytotoxicity in A549 cells | Potency, µM (highest dose often 46 µM), inactives show at the highest dose activity change, negative = cytotoxicity, actives largely listed as inhibitors | AID 504648 | A549 ARE-Fluc cells, CellTiter-Fluor viability, 18-24 h | 390,000 tested, 0.16% active; also: potency is read from the fitted curve at half-maximal effect; % is scaled to controls: 0 for no effect and ±100 for the full control effect
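A549 ARE_Fluc cells in 5% FBS OPTI-MEM were exposed to compounds in concentration-response for 18-24 h at 37 deg C. Viability was read by CellTiter-Fluor fluorescence (Ex 405/Em 525) after 30 min, before the luciferase read.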
Nrf2 activator = Nrf2 pathway activation | Potency, µM (doses to about 46.1 µM), for inactives: top-dose activation, most hits filed as activators | AREc32 ARE-luciferase reporter (MCF7-derived line), luminescence, 24 h | 410,000 tested, 0.31% active; also: potency is read from the fitted curve at half-maximal effect; % of control where 0% means no effect; nearly all actives have a fitted effect of over 65% in size
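ARE activation measured as luciferase luminescence (Steady-Glo, 30 min RT) in AREc32_Fluc cells after 24 hr compound exposure at 37 deg C, 5% CO2; cells seeded overnight at 1000/well in OPTI-MEM, 5% FBS.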
ALOX12 inh = inhibitors of human 12S-lipoxygenase ALOX12; P18054; purified 12hLO, xylenol orange hydroperoxide absorbance; Potency, µM (doses to about 108 µM), for inactives: at the highest dose activity change, negative = inhibition, usual class: inhibitors; 580,000 tested, 1.1% active; AID 1671190; also: potency is read from the fitted curve at half-maximal effect; % is scaled to controls: 0 for no effect and ±100 for the full control effect
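Purified human 12hLO (150 nM final) in 25 mM Hepes, 0.01% Triton X-100, pH 7.0 was preincubated 15 min at room temperature with compound. Then 40 uM arachidonic acid was added, 30 min. Hydroperoxide was read by Fe-XO absorbance ratio 573/405 nm.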
ERG Ets-DNA blk = blocks human ERG Ets domain binding to DNA; P11308; fluorescence polarization, His-ERG Ets domain / labelled DNA; Potency, µM (doses to about 76.9 µM), for the others: top-dose FP activity, negative = inhibition, hits mostly inhibitors; 370,000 tested, 0.028% active; AID 624246; active = well fitted inhibition curve with a large enough effect in the polarisation, with a control signal flat; inconclusive = small, poorly fitted or top-dose-only effect, or effect the other way, or a change in a side signal; inactive = no such curve, though single readings can be large or run the other way; the % refers to the polarisation;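 also: polarization taken with two DNA probes labelled with fluorescein and Texas red; potency is read from the fitted curve at half-maximal effect; % of control where 0% means no effect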
Target sequence (P11308 whole entry, looked up, the tested form may be a part): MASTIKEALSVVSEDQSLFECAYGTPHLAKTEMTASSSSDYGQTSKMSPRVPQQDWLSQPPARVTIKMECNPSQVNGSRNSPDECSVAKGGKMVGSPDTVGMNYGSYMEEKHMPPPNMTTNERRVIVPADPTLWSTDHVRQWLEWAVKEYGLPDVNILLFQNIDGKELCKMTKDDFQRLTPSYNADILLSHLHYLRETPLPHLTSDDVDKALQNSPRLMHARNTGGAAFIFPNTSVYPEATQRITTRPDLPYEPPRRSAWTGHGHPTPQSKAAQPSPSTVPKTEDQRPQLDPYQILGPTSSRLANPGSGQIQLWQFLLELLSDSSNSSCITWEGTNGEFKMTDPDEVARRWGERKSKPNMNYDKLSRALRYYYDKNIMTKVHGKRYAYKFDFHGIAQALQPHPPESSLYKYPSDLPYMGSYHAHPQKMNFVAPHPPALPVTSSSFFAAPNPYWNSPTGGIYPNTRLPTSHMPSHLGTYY
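His-tagged ERG Ets domain (1 uM in the protein solution; 300mM KCl, 50mM Tris-HCl, 1mM EDTA, 1mM DTT, pH 7.5) received compound, then a probe mix of 5 nM fluorescein-DNA and 100nM Texas-615-DNA. Fluorescence polarization was read for both dyes.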
LDHA block = LDHA (human) enzyme inhibition. P00338. purified LDHA, NADH/diaphorase-resazurin fluorescence; hits give low values. activity change, % (values are at about 110 or 230 µM). 480,000 tested, 0.15% active; in the data active = activity change below about -30%; inconclusive = mostly about -25% to -30%;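 also: plate controls were DMSO wells for no effect and wells without enzyme for full effect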
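Resorufin fluorescence (ex540/em590), read at 0 and 20 min after diaphorase/resazurin addition, reports the NADH left after a 5 min room-temperature reaction of 2 nM human LDH5 with 0.06 mM NADH and 0.2 mM pyruvate.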
Nrf2 inh = blocks Nrf2 signaling; A549 ARE-Fluc reporter, luciferase luminescence, 18-24 h; Potency, µM (doses to about 46 µM), for inactives: at the top dose activity change, negative = inhibition, actives largely listed as inhibitors; 360,000 tested, 2.1% active; AID 504444; also: potency is read from the fitted curve at half-maximal effect; % is scaled to controls: 0 for no effect and ±100 for the full control effect; nearly all actives have a fitted effect of over 60% in size
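Reporter: ARE-Fluc in A549. Exposure: 18-24 h, 37 °C, 5% CO2, 5% FBS OPTI-MEM. Readouts: fluorescent cytotoxicity (CellTiter-Fluor), then luminescent Nrf2 signal after BugLite.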
The depositor's hits bear a star; ? = inconclusive; / = not tested or not shown; ! = a repeat was not active; [ ] = remark or other dose. Unless noted, calls follow the shape of the dose curve; as a rule, active = well fitted curve in the direction sought with a large enough effect; inconclusive = small, poorly fitted or top-dose-only effect, or another doubt; inactive = no such curve, though single readings can be large; an effect the other way counts as inactive or inconclusive.

SMILES	A549 viability	Nrf2 activator	ALOX12 inh	ERG Ets-DNA blk	LDHA block	Nrf2 inh
CN(CC(=O)Nc1ccc(Cl)cc1)C(=O)COc1cccc(F)c1	/	/	40µM*	/	1	/
COc1cc2c(c(OC)c1OC)C(=O)C(=Cc1ccccc1)O2	6%	16µM*	-7%	2%	-7	?
CC(=O)c1ccc(N2CCN(c3ccccc3O)CC2)c([N+](=O)[O-])c1	1%	5%	-24%	14%	2	-22%
O=c1cc(COc2ccccc2[N+](=O)[O-])nc2sccn12	-3%	8.9µM*	0%	-7%	-3	4%
O=C(CSCc1cccc(CSCC(=O)Nc2ccc3ccccc3c2)n1)Nc1ccc2ccccc2c1	-22%	1%	?	9%	0	13µM*
O=C(COc1ccc(Br)cc1CO)N1CCCc2ccccc21	3%	-1%	-13%	-14%	-5	-9%
O=S(=O)(c1ccc(-c2csc(Nc3ccc(F)cc3)n2)cc1)N1CCCC1	-29%	2%	?	-1%	-8	18µM*
O=C1CCc2cc(S(=O)(=O)Nc3ccc(-c4ccccc4)cc3)ccc2N1	2%	/	/	/	1	12µM*
C#CCOc1cc(Br)c(/C=C2\NC(=O)NC2=O)cc1OCC	/	/	?	/	-2	/
Nc1ccc2c(N3CCCCC3)ncnc2c1	/	/	42%	/	/	/
COc1ccc(Br)cc1CN(C)CC(=O)Nc1c(Cl)ccc(C)c1Cl	?	3%	2%	7%	1	18µM*
CCCCc1n[nH]c(=S)n1Cc1ccc(C)cc1	5%	0%	?	-1%	-8	-14%
CCCCN1C(C(=O)c2ccccc2)=C(OC(=O)CC)c2ccccc2S1(=O)=O	?	-3%	?	-5%	3	21µM*
O=C1/C(=C/c2cccc(Br)c2)Cc2ccccc21	/	/	?	/	9	/
Cc1nnc(SC(=O)N2c3ccccc3Sc3ccccc32)s1	0%	?	?	/	-1	13µM*
CN1C(=O)Cc2cc(-c3csc(NC4CCCC4)n3)ccc21	/	/	?	/	-1	/
COc1ccc(N=c2scc(-c3ccc(OC)cc3)n2CCO)cc1	-24%	2%	?	2%	1	18µM*
CC1=C[C@@H](CN(C)C)[C@H](C(C)C)C[C@H]1Cc1nc2c(C)cccc2[nH]1	/	/	114%[176 µM]	/	/	/
COCC(C)n1c(SCc2nc(N)nc(Nc3ccccc3C)n2)nc2ccccc2c1=O (configuration not stated)	10%	0%	?	1%	-1	-9%
Cc1cc(Nc2cc(C)on2)n2ncnc2n1	-4%	0%	1.3µM*	1%	4	-11%
COc1ccc(C/C(N)=N/OC(=O)C(c2ccccc2)c2ccccc2)cc1OC	-7%	11%	12%	/	-8	23µM*
O=C(NC(=S)NCc1ccccc1)c1ccc2c(c1)OCO2	15%	6%	16µM*	-7%	-2	28%
Cc1ccc(CNC(=O)c2ccc(Nc3cc(-c4ccc(F)cc4)ncn3)cc2)o1	/	/	1%	/	-8	/
Nc1nc(SCC(=O)Nc2cccc(Oc3ccccc3)c2)n[nH]1	-3%	4%	-9%	4%	-2	16µM*
Fc1ccc(-c2csc(=S)[nH]2)cc1	-5%	3%	7.9µM*!	2%	-1	-9%
SMILES	A549 viability	Nrf2 activator	ALOX12 inh	ERG Ets-DNA blk	LDHA block	Nrf2 inh
O=S(=O)(NCc1ccc2c(c1)OCO2)c1cccc(F)c1	-2%	0%	6%	-7%	-3	5%
Nc1nc2sc3c(c2cc1C(=O)NCC(=O)O)CCCC3	4%	-1%	?	-11%	-5	8.2µM*
CCCc1nc2ccc(C)cn2c1Cc1ccsc1	/	7%	20%	/	3	/
CC(O)c1ccc(-c2ccc(CNC3CCCCC3)o2)cc1 (configuration not stated)	/	/	?	/	2	/
OC1CCN(c2c3c(nc4cc(-c5cccc(F)c5)nn24)CCCC3)CC1	?	8%	4%[57.4 µM]	/	-8	23µM*
COc1ccc(COCC(O)CN(C)Cc2ccc(OC)c(OC)c2OC)cc1 (configuration not stated)	/	/	2%	/	-7	/
Cc1ccc(OCCOC(=O)c2cc(S(=O)(=O)N3CCCCC3)ccc2N2CCOCC2)cc1	-10%	2%	-2%	-6%	-3	12µM*
S=C(NCC1CCCO1)N1CCN(c2cccc(Cl)c2)CC1 (configuration not stated)	-1%	0%	0%	-6%	-4	21µM*
O=C(Nc1ccccc1)N1CCCC(c2nn(-c3ccc(Cl)cc3)c(=O)[nH]2)C1 (configuration not stated)	/	/	3%	/	/	/
CC1(COc2cccnc2)COc2ccc(C(=O)NCCOc3ccccc3)cc2N1 (configuration not stated)	/	/	40%[176 µM]	/	/	/
CC(C)CCNC(=O)c1cc(-c2ccco2)nc2ccccc12	1%	?	?	-11%	-7	-11%
COc1cccc(/C=C2\SC(=S)N(C(Cc3ccccc3)C(=O)O)C2=O)c1 (configuration not stated)	-17%	0%	45µM*	5%	-3	8%
O=C(COc1ccccc1Br)Nc1ccc(S(=O)(=O)N2CCCC2)cc1	-4%	0%	8%	4%	-3	13µM*
COc1ccc(OC)c(CC(=O)Nc2cc(S(=O)(=O)N3CCCCC3)ccc2C)c1	-17%	0%	3%	0%	-4	21µM*
COc1cccc(OC)c1C(=O)OCc1ccc(Br)cc1	/	/	-1%	/	0	/
COc1ccc(S(=O)(=O)Nc2ccc(F)cc2)cc1N(C)S(=O)(=O)c1ccc(Cl)cc1	-29%	8%	5%[57.4 µM]	/	7	?
CCCCN(C(C)=O)c1ccc2c(c1)C1CC2CCN1C(=O)OCc1ccccc1 (configuration not stated)	-10%	4%	-59%	-7%	5	23µM*
O=C(c1ccc(Cl)cc1)N1CC2(CCN(CC3CC3)C2)Cc2ccccc21 (configuration not stated)	/	/	11%[6.33 µM]	/	/	/
O=C(O)c1cc2ccccc2c2cc(Br)ccc12	-4%	0%	36%	-1%	-9	-23%

Screening data deposited in PubChem BioAssay by National Center for Advancing Translational Sciences (NCATS).
